Among the data in PubChem BioAssay (NCI) are growth values, retold here.

Compounds without any hit were thinned out: in the full panel of roughly 83,000, 20% have a hit.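 96-well plates, one dose, 48 hours. Percent growth reported; active if below 10.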 A number with no mark means an inactive call. Active and inactive are the calls of the source.

In one assay the test system is RPMI-8226 leukemia. The assay is described as follows: NCI-60 one-dose screen, 48 h (100 = growth as untreated, 0 = no growth, -100 = all killed). The note with it: 10 µM unless noted.
Consider `COc1ccc(-c2c(-c3ccc(OC)c(O)c3)cnc3ncnn23)cc1`, for which the growth was 108%.
Consider `O=C(Nc1ccc(F)cc1F)c1cc(Br)ccc1O`, for which the growth was -10.4% (active).
Same read-out and setting: the figure for `COc1ccc(-c2cc(=O)c3c(OC)c4ccoc4c(/C=C/C=O)c3o2)cc1` is 0.179% (active); for `Cc1nc(Nc2cn[nH]c2C(=O)Nc2ccc(CN3CCN(C)CC3)cc2)c2ccsc2n1` it is 79%; for `O=[N+]([O-])c1cc2c(ccc3occc32)o1` it is 36.5%.
Consider `CN1CCN(c2nc(Nc3ccc(O)cc3)nc3ccccc23)CC1`, for which the growth was 32.7%.
Consider `Nc1ncnc(N)c1NC(=O)c1ccc(OCc2ccccc2)cc1`, for which the growth was 105%.
As for `CSc1nc2c(c(=O)[nH]1)N=C1c3ccccc3C(=O)C1C(c1ccc(F)cc1)N2` (stereo unspecified), the growth was 68.4%.
As for `COc1ccc(-c2nc(-c3ccccn3)c(-c3ccccn3)n2CC(C)C)cc1OC1CCCC1`, the growth was -1.78% (active).
Take `O=C1NC(=S)NC(=O)C1=Cc1cn(Cc2cn(Cc3cccc4ccccc34)nn2)c2ccccc12`: the growth was 104%.
With `O=C(Nc1ccc(Br)cc1F)c1cc(Cl)ccc1O`, the growth was -24.5% (active).
On to `CN1C(=O)N(C)C2Nn3c(s/c(=C4\C(=O)N(CCc5ccccc5)c5ccccc54)c3=O)=NC21` (stereo unspecified), for which the growth is 57.2%.
For `CC(=O)c1ccc(Cc2ccc(C(C)=O)s2)s1`, the growth was 95.2%.
In the case of `O=c1oc2ccc(F)cc2c(=O)n1-c1ccc(F)cc1F`, the growth was 5.47% (active).
As to `O=C(Nc1ccc(-c2nc3cc4ccccc4cc3[nH]2)cc1)c1cccc(Br)c1`, the growth is 23%.
As for `CCOc1c(Br)cc(C2C(C(=O)OC)=CN(C)C=C2C(=O)OC)cc1OC`, the growth is 7.41% (active).
As for `COc1ccc(Cn2c(Br)c3c(c2-c2cc(OC)c(OC)c(OC)c2)CCc2sc(NC(=O)c4ccc(OC)cc4)nc2-3)cc1`, the growth was 81.7%.
For `O=C1c2cc(Br)ccc2Oc2cc([N+](=O)[O-])ccc2N1c1ccc(I)cc1F`, the growth was 104%.
With `COc1ccc(Nc2nc(N/N=C/c3ccc(O)cc3)nc(Nc3ccc([N+](=O)[O-])cc3)n2)cc1`, the growth is 99.7%.
On to `Nc1ccn(C2O[C@H](CO)[C@@H](O)[C@H]2O)c(=O)n1` (stereo partly specified), for which the growth was 49.8%.
On to `CCN1C(=O)N(CC)C2C1NN=c1s/c(=C3\C(=O)N(C(C)C)c4ccccc43)c(=O)n12` (stereo unspecified), for which the growth is 7.53% (active).
For `CC1(C)CC2(C)OC2C2(C1)N=NC(=Nc1ccccc1)O2` (stereo unspecified), the growth was 4.43% (active).
Turning to `COc1cc(C(C)n2cc(-c3ccccc3)nn2)ccc1OC1CCCC1` (stereo unspecified), the growth is 36.1%.
With `COC(=O)C1=C(C)NC(C)=C(C(=O)OC)C(N2C(=O)CCC2=O)C1` (stereo unspecified), the growth was 66.8%.
The same measure, in the same setting: the figure for `O=c1oc2ccc(Cl)cc2c(=O)n1-c1ccc(Cl)cc1F` is -28.5% (active); for `COc1ccc2sc(N(Cc3cccnc3)C(=O)c3ccc(C#N)cc3)nc2c1` it is 64.4%; for `O=C(O)CCCN1C(=O)C2C3CCC(C3)C2C1=O` (stereo unspecified) it is 108%.
On the same count and under the same terms, the figure for `CN1C(=O)N(C)C2(c3ccccc3)OC(=S)NC12c1ccccc1` (stereo unspecified) is 109%.
With `Nc1nonc1-n1nncc1-c1cccnc1`, the growth is 105%.
For the molecule `COc1cc(C(C)n2cc(-c3ccccc3)nn2)ccc1OC1CCCCC1` (stereo unspecified), the growth was 35%.
The same measure, in the same setting: the figure for `Nc1ccc(-c2nn3c(CCC(=O)c4nc5ncccc5[nH]4)nnc3s2)c(O)c1` is 101%; for `O=NN(C(=O)NC1CCC(C(=O)O)CC1)C1CCC(C(=O)O)CC1` (stereo unspecified) it is 81.8%; for `COc1ccc(OC)c(/C=C/C(=O)c2c(C)nc3ccccc3c2/C=C/c2ccccc2)c1` it is 19.5%.
For the molecule `Cc1nc(Nc2ccccn2)sc1C(=O)/C=C/c1ccc(Cl)cc1`, the growth is 12%.
`O=C(Nc1ccc(-c2nc3ccc(NC(=O)c4ccc(Cl)cc4)cc3[nH]2)cc1)c1ccc(Cl)cc1`: the growth was -22.6% (active).
For the molecule `O=C(COc1cc(O)c2c(=O)cc(-c3ccccc3)oc2c1)Nc1ccccc1C(F)(F)F`, the growth was 54.8%.
Regarding `COc1ccc(CCN2C(=O)CCSC2=S)cc1OC`, the growth is 37.4%.
`COc1ccc(Cn2c(Br)c3c(c2Br)-c2nc(N)sc2CC3)cc1`: the growth was 27.3%.

A further assay deals with OVCAR-8 ovarian. The description is as above. The note with it: 10 µM unless noted.
As to `COc1ccc(-c2c(-c3ccc(OC)c(O)c3)cnc3ncnn23)cc1`, the growth is 101%.
On to `O=C(Nc1ccc(F)cc1F)c1cc(Br)ccc1O`, for which the growth is 8.63% (active).
With `COc1ccc(-c2cc(=O)c3c(OC)c4ccoc4c(/C=C/C=O)c3o2)cc1`, the growth was 28.5%.
Consider `Cc1nc(Nc2cn[nH]c2C(=O)Nc2ccc(CN3CCN(C)CC3)cc2)c2ccsc2n1`, for which the growth is 102%.
With `O=[N+]([O-])c1cc2c(ccc3occc32)o1`, the growth is 30%.
As to `CN1CCN(c2nc(Nc3ccc(O)cc3)nc3ccccc23)CC1`, the growth was 30.1%.
As to `Nc1ncnc(N)c1NC(=O)c1ccc(OCc2ccccc2)cc1`, the growth is 102%.
`CSc1nc2c(c(=O)[nH]1)N=C1c3ccccc3C(=O)C1C(c1ccc(F)cc1)N2` (stereo unspecified): the growth was 78.9%.
`COc1ccc(-c2nc(-c3ccccn3)c(-c3ccccn3)n2CC(C)C)cc1OC1CCCC1`: the growth was 15.7%.
For the molecule `O=C1NC(=S)NC(=O)C1=Cc1cn(Cc2cn(Cc3cccc4ccccc34)nn2)c2ccccc12`, the growth is 102%.
`O=C(Nc1ccc(Br)cc1F)c1cc(Cl)ccc1O`: the growth was 9.87% (active).
On to `CN1C(=O)N(C)C2Nn3c(s/c(=C4\C(=O)N(CCc5ccccc5)c5ccccc54)c3=O)=NC21` (stereo unspecified), for which the growth was 80.9%.
Turning to `CC(=O)c1ccc(Cc2ccc(C(C)=O)s2)s1`, the growth was 107%.
As for `O=c1oc2ccc(F)cc2c(=O)n1-c1ccc(F)cc1F`, the growth is 23.3%.
Same read-out and setting: the figure for `O=C(Nc1ccc(-c2nc3cc4ccccc4cc3[nH]2)cc1)c1cccc(Br)c1` is 7.87% (active); for `CCOc1c(Br)cc(C2C(C(=O)OC)=CN(C)C=C2C(=O)OC)cc1OC` it is 85.8%.
Consider `COc1ccc(Cn2c(Br)c3c(c2-c2cc(OC)c(OC)c(OC)c2)CCc2sc(NC(=O)c4ccc(OC)cc4)nc2-3)cc1`, for which the growth was 96%.
Consider `O=C1c2cc(Br)ccc2Oc2cc([N+](=O)[O-])ccc2N1c1ccc(I)cc1F`, for which the growth was 94.6%.
Same read-out and setting: the figure for `COc1ccc(Nc2nc(N/N=C/c3ccc(O)cc3)nc(Nc3ccc([N+](=O)[O-])cc3)n2)cc1` is 100%; for `Nc1ccn(C2O[C@H](CO)[C@@H](O)[C@H]2O)c(=O)n1` (stereo partly specified) it is 58.5%; for `CCN1C(=O)N(CC)C2C1NN=c1s/c(=C3\C(=O)N(C(C)C)c4ccccc43)c(=O)n12` (stereo unspecified) it is 12.6%.
`CC1(C)CC2(C)OC2C2(C1)N=NC(=Nc1ccccc1)O2` (stereo unspecified): the growth is 77.8%.
Regarding `COc1cc(C(C)n2cc(-c3ccccc3)nn2)ccc1OC1CCCC1` (stereo unspecified), the growth is 65.6%.
Still for that read-out and setting: the figure for `COC(=O)C1=C(C)NC(C)=C(C(=O)OC)C(N2C(=O)CCC2=O)C1` (stereo unspecified) is 88.7%; for `O=c1oc2ccc(Cl)cc2c(=O)n1-c1ccc(Cl)cc1F` it is 8.62% (active).
With `COc1ccc2sc(N(Cc3cccnc3)C(=O)c3ccc(C#N)cc3)nc2c1`, the growth is 80.7%.
Regarding `O=C(O)CCCN1C(=O)C2C3CCC(C3)C2C1=O` (stereo unspecified), the growth is 103%.
Same read-out and setting: to `CN1C(=O)N(C)C2(c3ccccc3)OC(=S)NC12c1ccccc1` (stereo unspecified) belongs 100%; to `Nc1nonc1-n1nncc1-c1cccnc1`, 111%; to `COc1cc(C(C)n2cc(-c3ccccc3)nn2)ccc1OC1CCCCC1` (stereo unspecified), 55.3%.
Take `Nc1ccc(-c2nn3c(CCC(=O)c4nc5ncccc5[nH]4)nnc3s2)c(O)c1`: the growth was 98.2%.
Still for that read-out and setting: to `O=NN(C(=O)NC1CCC(C(=O)O)CC1)C1CCC(C(=O)O)CC1` (stereo unspecified) belongs 99.7%; to `COc1ccc(OC)c(/C=C/C(=O)c2c(C)nc3ccccc3c2/C=C/c2ccccc2)c1`, 40.5%.
For `Cc1nc(Nc2ccccn2)sc1C(=O)/C=C/c1ccc(Cl)cc1`, the growth was 10.1%.
As to `O=C(Nc1ccc(-c2nc3ccc(NC(=O)c4ccc(Cl)cc4)cc3[nH]2)cc1)c1ccc(Cl)cc1`, the growth is 21.4%.
As to `O=C(COc1cc(O)c2c(=O)cc(-c3ccccc3)oc2c1)Nc1ccccc1C(F)(F)F`, the growth was 29%.
`COc1ccc(CCN2C(=O)CCSC2=S)cc1OC`: the growth is 97.2%.
Regarding `COc1ccc(Cn2c(Br)c3c(c2Br)-c2nc(N)sc2CC3)cc1`, the growth was 41%.
